# Sampled rows, rich in hits. Any-hit rate of the full collection: about 21%.
# CHX counter = counter-screen for Shiga toxin inhibitors: cycloheximide protein synthesis inhibition | hit rate 12% among 300,000 | cell reporter, cycloheximide protein synthesis inhibition counterscreen | max response, %; in the data active means max response mostly above about 13%, no sharp cut-off; inactive means mostly below about 14%; further: read at 38.3 µM for the half of the compounds with a filed dose; 0% is about no effect
# Pf growth 48h = inhibits P. falciparum growth in the first generation, 48 h; P. falciparum luciferase growth in erythrocytes, 48 h; Potency, µM (highest dose often 28.7 µM), for the others: at the highest dose activity change, negative = inhibition, most hits filed as inhibitors; hit rate 5.9% among 310,000; active means well fitted inhibition curve with a large enough effect; inconclusive means small, poorly fitted or top-dose-only effect, or another doubt; inactive means no such curve, though single readings can be large or run the other way; further: potency means the concentration at half of the fitted maximal effect; on the % scale 0 is the no-effect control and ±100 the full control effect
#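 Read-out is firefly luciferase luminescence from an integrated reporter in P. falciparum, so falling signal marks reduced parasite growth. Infected erythrocytes were at 2% hematocrit and 0.1% parasitemia (final) in Albumax-supplemented RPMI 1640.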
# Pf growth 96h = P. falciparum growth inhibition at 96 hours | P. falciparum luciferase reporter growth, 96 h | Potency, µM (top dose mostly 28.7 µM), for the others: top-dose activity change, negative = inhibition, most hits filed as inhibitors | hit rate 6.9% among 320,000 | AID 504834; active means well fitted inhibition curve with a large enough effect; inconclusive means small, poorly fitted or top-dose-only effect, or another doubt; inactive means no such curve, though single readings can be large or run the other way; further: potency means the concentration at half of the fitted maximal effect; on the % scale 0 is the no-effect control and ±100 the full control effect
#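 Two parasite generations (96 h, 37 C, 5% CO2) of compound exposure in infected erythrocytes (0.05% parasitemia, 2% hematocrit). Luciferase-reporter P. falciparum; decreased luminescence indicates inhibited growth, aimed at apicoplast-acting delayed death.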
# NS1 function inh = blocks influenza NS1 protein function; hit rate 0.4% among 270,000; Potency, µM (doses to about 46.1 µM), without a hit: top-dose activity, positive = more growth; further: potency means the concentration at half of the fitted maximal effect; actives are rising curves; nearly all actives have a fitted effect of over 50% in size
#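 S. cerevisiae expressing influenza A NS1, grown in glucose, washed, then diluted 1:100 into pH 6.0 -URA galactose medium with 23 nl compound. Growth recovery read as OD600; NS1-free strain serves as control.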
# Shiga toxin inh = Shiga toxin inhibition; AID 2315; hit rate 9.2% among 290,000; Vero cells, Shiga toxin protein synthesis inhibition reporter; inhibition, % at 38.7 µM; in the data active means inhibition mostly above about 28%, no sharp cut-off; inactive means mostly below about 43%; further: 0% is about no effect
# SARS PLpro yeast = SARS-CoV PLP inhibition in yeast. S. cerevisiae expressing SARS-CoV PLpro, growth rescue. Potency, µM (doses to about 32.9 µM), for the others: at the highest dose activity, positive = growth rescue, actives largely listed as activators. hit rate 0.19% among 330,000; further: potency means the concentration at half of the fitted maximal effect; 0% is about no effect; nearly all actives have a fitted effect of over 55% in size
# An asterisk follows results filed as active; ? = inconclusive; / = not tested or not shown; + = active, no number. Unless noted, the call rests on the fitted dose curve.
SMILES,CHX counter,Pf growth 48h,Pf growth 96h,NS1 function inh,Shiga toxin inh,SARS PLpro yeast
Cc1ccc(C)c(S(=O)(=O)Nc2ccccc2C(=O)Nc2ccccc2N2CCOCC2)c1,-2.5,?,/,23.4%,-11.7,-3.0%
O=C(NC1CCCCCC1)C1CCN(S(=O)(=O)c2ccccc2)CC1,0.3,-1.0%,2.94µM*,-4.4%,-8.1,1.2%
CCOC(=O)Cc1csc(NC(=O)c2ccncc2)n1,-4.4,31.2%,33.5%,-8.4%,7.4,7.7%
CCN(CC(=O)NCc1cccs1)S(=O)(=O)c1cccc(Br)c1,/,?,-48.6%,/,/,3.6%
Cc1cccc(N2CCN(C(=O)COc3cc(=O)n(C)c4ccccc34)CC2)c1C,-1.6,11.7µM*,?,-52.2%,-6.1,-4.6%
COc1ccc(C2C=C3CN(C(=O)OC(C)(C)C)S(=O)(=O)C3CC2OC(=O)c2cccc(C)c2)cc1 (stereo not given),5.0,/,/,/,16.1,/
Cc1ccc(C2(C)NC(=O)N(CC(=O)N3CCN(S(=O)(=O)c4cccc(F)c4)CC3)C2=O)cc1 (stereo not given),-2.5,-18.7%,11.7µM*,-3.7%,1.9,3.7%
CCc1nc2ccccc2n1Cc1cc(=O)n2cc(C)ccc2n1,-1.5,-16.8%,1.65µM*,-8.9%,16.2,-0.3%
O=[N+]([O-])c1ccc(O)c(-c2nn[nH]n2)c1,37.4*,20.8%,/,0.2%,53.1*,9.0%
CC(C)Cn1nc(C(=O)Nc2cccc(C(=O)NC3CC3)c2)c2ccccc2c1=O,/,?,?,/,/,-4.9%
COc1cc2cc(CN(CCN3CCCC3)C(=O)Nc3ccc(F)cc3)c(=O)[nH]c2cc1OC,-8.2,9.28µM*,-9.6%,14.5%,-6.0,1.1%
CC(=O)Nc1cc([As](=O)(O)O)ccc1O,3.3,?,10.7µM*,-2.4%,6.0,0.2%
COc1ccccc1NS(=O)(=O)c1cc(NC(=O)c2cccs2)ccc1N1CCCCC1,1.0,?,3.7µM*,?,10.1,17.4%
COc1ccc(C2NC(=O)CCC2[N+](=O)[O-])c(OC)c1OC (stereo not given),-2.1,13.4%,?,10.7%,3.2,?
Cc1ccc(C)c(OCc2cc(C(=O)N3CCC(N4CCCC(O)C4)CC3)no2)c1 (stereo not given),0.1,-24.4%,-10.1%,0.1%,5.7,1.3%
Cc1cc(C)c(N(CC(=O)NCc2ccccc2)C(=O)c2csnn2)c(C)c1,-6.2,1.9%,12.2%,-2.4%,-2.1,6.5%
Cc1ccc(NC(=O)CCC(=O)NNC(=O)C(c2ccccc2)c2ccccc2)c(C)c1,-1.9,4.2%,11.6%,16.2%,1.6,-6.7%
Cc1cccc2cc3c(N)c(C(=O)Nc4ccc(N5CCOCC5)cc4)sc3nc12,0.7,?,?,0.6%,6.3,-8.7%
CC(C)C(=O)Cc1ccc2ccccc2n1,/,/,/,3.1%,/,/
O=C(Nc1ccc(Cl)cn1)c1ccc2nccnc2c1,32.5*,129.5%,-1.9%,-4.3%,132.3*,-4.7%
COc1ccc(CCNC(=O)c2cnc3ccccc3n2)cc1,14.5*,-0.1%,21.8%,-31.3%,43.1,-4.1%
CCCCNC(=O)c1ccc2c(c1)N(CC)C(=O)c1ccccc1S2(=O)=O,-3.3,-20.4%,1.47µM*,-15.4%,3.9,-0.4%
CCc1ccc(NC(=O)C2C3/C=C\CCCCC32)cc1 (stereo not given),37.1*,166.0%,157.7%,-3.1%,+,-4.0%
C=CCn1cnc2c(nnn2Cc2ccc(F)cc2)c1=O,-1.4,?,?,0.4%,-20.9,0.7%
COc1ccc(OCc2cccc(C(=O)Nc3cc(C)on3)c2)cc1,91.4*,44.2%,-72.2%,-0.4%,+,3.6%
SMILES,CHX counter,Pf growth 48h,Pf growth 96h,NS1 function inh,Shiga toxin inh,SARS PLpro yeast
Oc1ccc(Cl)cc1C1=NNC(c2ccc(Cl)cc2)C1 (stereo not given),29.5*,?,?,-51.9%,30.8*,-99.4%
CCOCCOC(=O)COc1ccc2c(-c3ccccc3)cc(=O)oc2c1,1.0,19.9%,14.4%,-33.7%,-7.2,1.1%
Nc1c(C(=O)OCC2CCCO2)c2nc3ccccc3nc2n1-c1ccc2c(c1)OCCO2 (stereo not given),34.9*,?,/,-9.8%,60.2*,-1.5%
Cc1nc2c(sc3nc(N4CCOCC4)c4c(c32)CC(C)(C)OC4)c(-c2ccc(Cl)cc2)c1C(=O)O,-2.0,13.1µM*,9.28µM*,?,7.2,-0.5%
O=C(COc1ccc(Br)cc1Cl)NC1CCCCC1,36.3*,191.2%,218.3%,-0.1%,+,1.3%
CC(C)C[C@H](NC(=O)[C@@H]1Cc2c([nH]c3ccccc23)C2c3ccccc3C(=O)N21)C(=O)NCC1CCCO1 (stereo not given in full),-3.3,?,9.28µM*,-9.5%,-7.3,5.3%
CCSc1nc2sc3c(c2c2[n+]1CC(CBr)O2)CCCC3 (stereo not given),17.4*,12.1%,11.1%,2.3%,36.2,-0.1%
CCOc1cc(CN2CCN(c3ncccn3)CC2)ccc1OC,4.2,?,?,?,-3.6,1.3%
Cc1cc(C)cc(C(=O)n2cnnc2N)c1,-2.6,0.0%,/,-6.6%,-2.7,-4.0%
O=C(c1cc2c(=O)oc3ccccc3c2s1)N1CCOCC1,31.2*,25.9%,?,-0.4%,-30.3,5.0%
CCNC(=O)NCCNC(=O)c1cc(OCC(F)(F)F)ccc1OCC(F)(F)F,3.4,2.94µM*,207.1%,4.9%,10.1,-2.0%
CC(C)(C)N1C(=O)c2ccccc2NC(=O)N1Cc1ccc(Br)cc1,-3.4,/,8.28µM*,-7.6%,-11.9,-5.0%
CC(C)NC(=O)NC(=O)COc1ccc(Br)cc1Br,130.3*,273.0%,211.7%,-1.6%,75.4*,-13.0%
Cc1ccc(OCCCn2ccnc2)c(Br)c1,19.6*,?,-17.5%,-6.6%,32.5,/
COc1ccc(N(C)C(=O)c2cn(CC(C)C)c(=O)c3cc(OC)c(OC)cc23)cc1,-3.2,-13.5%,19.0%,4.7%,-6.7,0.6%
Cc1noc(C)c1C(=O)N1CCC(C(=O)c2ccccc2)CC1,-3.3,5.7%,11.9%,4.0%,-3.5,0.2%
O=C(CN1CCCCC1)Nc1ccc(NC(=O)c2ccc(Cl)cc2)cc1Cl,-2.3,?,?,-3.3%,-5.6,1.1%
CCOC(=O)c1cccc(Nc2nc(C)cc(C)n2)c1,13.8*,25.0%,-14.2%,-12.4%,13.2,-2.7%
CCOC(=O)/C(C#N)=C1/C=CN(c2ccccc2)C=N1,4.2,60.7%,/,-8.1%,49.4,?
Cc1noc(C)c1-c1ccc2ncnc(NCc3ccc(-c4ccccc4)cc3)c2c1,37.6*,/,/,/,47.6*,/
FC(F)(F)c1cccc(/C=N/NC(=S)NC2CCCCC2)c1,-2.1,?,?,/,-9.8,-0.8%
CCN(CC)S(=O)(=O)c1ccc2c(c1)nc(CCC(=O)Nc1ccc3c(c1)OCO3)n2CC,8.2,?,6.57µM*,-11.5%,15.3,-0.8%
Nc1nc2ccc(C(=O)Nc3ccccc3)cc2s1,92.7*,63.9%,/,-17.4%,168.4*,-3.7%
O=C(NCC(c1ccco1)N1CCc2ccccc21)C(=O)Nc1ccccc1 (stereo not given),/,1.31µM*,?,/,/,5.1%
CC1CC1C(=O)OCC(=O)Nc1ccc(N=Nc2ccccc2)cc1 (stereo not given),55.1*,233.4%,347.6%,-39.6%,92.6*,-22.4%
COc1ccc(NC(=O)C2CCN(C(=O)c3cccs3)CC2)cc1OC,-3.3,6.3%,/,10.7%,-17.5,8.0%

# High-throughput results from PubChem BioAssay.
